Among the data in PubChem BioAssay (Tox21) are Potency and outcome values, retold here.

Records with an inconclusive call do not appear. Unmarked numbers belong to inactive results. Active and inactive are the calls of the source. Unless noted, the call rests on the fitted dose curve; in most records, active means well fitted curve in the direction sought with a large enough effect in the repeat runs; inconclusive means weak or mixed curves; inactive means no such curve, though single readings can be large; an effect the other way counts as inactive or inconclusive.

The nature of test [1]: qHTS assay to identify small molecule agonists of the vitamin D receptor (VDR) signaling pathway - cell viability counter screen (AID 743224). Further: series mostly up to about 63 µM; nearly all actives have a fitted effect of over 50% in size. The method in brief: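 Viability is measured in the same wells as the VDR-bla reporter assay: after 16 h compound treatment and 2 h substrate loading, CellTiter-Glo is added and luminescence read 30 min later.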
In general terms: Quantitative high-throughput screening tests each substance at several concentrations.

A short description of test [2]: qHTS assay to identify small molecule antagonists of the vitamin D receptor (VDR) signaling pathway - cell viability counter screen (AID 743225). Further: nearly all actives have a fitted effect of over 50% in size. The method in brief: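 Same-well multiplex: following 16 h treatment of HEK 293T cells carrying a UAS-driven beta-lactamase reporter with compound and agonist (3 nM final), and a 2 h FRET substrate step, CellTiter-Glo was added and luminescence read after 30 min.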

A short description of test [3]: qHTS assay to identify small molecule agonists of the NFkB signaling pathway (AID 1159509; active means well fitted curve in the direction sought with a large enough effect in the signal ratio in the repeat runs, not every such curve was filed as active; the % refers to the signal ratio; further: series mostly up to about 61 µM). The method in brief: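 NFkB-bla ME-180 cells with a beta-lactamase reporter under an NF-kB response element were plated overnight, treated with compounds in DMSO for 5 hr at 37 C, then loaded with FRET substrate for 1.5 hr at room temperature.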
A short description of test [4]: qHTS assay to identify small molecule agonists of the NFkB signaling pathway - cell viability counter screen (AID 1159515; calls by dose curve; further: series mostly up to about 61 µM; nearly all actives have a fitted effect of over 55% in size). The method in brief: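 Multiplexed viability readout: after the 5 hr compound exposure and 1.5 hr FRET substrate step, CellTiter-Glo reagent went into the same NFkB-bla ME-180 wells; ATP luminescence was measured after 30 min at room temperature.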

The nature of test [5]: qHTS assay to identify small molecule agonists of the endoplasmic reticulum stress response signaling pathway (AID 1159516; active means well fitted activation curve with a large enough effect in the signal ratio in the repeat runs, not every such curve was filed as active; the % refers to the signal ratio). The method in brief:
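Tox21 10K library screened in quantitative HTS format on ESRE-bla HeLa cells, a beta-lactamase reporter under ER stress response element control; 5 hr treatment, FRET read.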

A short description of test [6]: qHTS assay to identify small molecule agonists of the endoplasmic reticulum stress response signaling pathway - cell viability counter screen (AID 1159517; calls by dose curve; further: series mostly up to about 61 µM; nearly all actives have a fitted effect of over 50% in size). The method in brief:
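Luminescence readout: CellTiter-Glo, 30 min RT, same wells as the ESRE-bla reporter read. HeLa ESRE-bla, 1,500 cells/well, o/n 37 C; cpd 5 hr 37 C/5% CO2.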

Test [7] addresses Nuclear receptor ROR-gamma (Homo sapiens) (UniProt P51449). The test can be described thus: qHTS assay to identify small molecule antagonists of the retinoid-related orphan receptor gamma (ROR-gamma) signaling pathway (AID 1159521; further: nearly all actives have a fitted effect of over 50% in size; further: potency means the concentration at half of the fitted maximal effect). The method in brief: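 Inducible-expression reporter assay: doxycycline (1 uM final) switched on RORγ in CHO cells bearing a ROR response element-luciferase construct, with test compounds present from 2 h beforehand. Decreased luminescence after 16 h defined antagonist activity.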

Test [8] in a line: qHTS assay to identify small molecule agonists of the AP-1 signaling pathway - cell viability counter screen (AID 1159525; calls by dose curve; further: nearly all actives have a fitted effect of over 55% in size). In a few lines:
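ME-180 AP-1-bla, 2500 cells/well, Opti-MEM + 0.5% dialyzed FBS; overnight 37 °C; cpd 15-pt titration, 5 h 37 °C; CellTiter-Glo 30 min RT; luminescence read; normalised to TOAB and DMSO controls.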

Test [9] can be described thus: qHTS assay to identify small molecule agonists of the AP-1 signaling pathway (AID 1159526; calls by dose curve).
Test [10] addresses Retinoic acid receptor RXR-alpha (Homo sapiens) (UniProt P19793). The experiment in a line: qHTS assay to identify small molecule agonists of the RXR signaling pathway (AID 1159527; calls by dose curve; further: nearly all actives have a fitted effect of over 35% in size). In a few lines: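 Compounds in DMSO were added to RXR-alpha-UAS-bla HEK 293T cells kept in 2% charcoal-stripped serum, and incubated 16 hr at 37 C with 5% CO2. Reporter signal came from a 2 hr B/G FRET substrate step.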

A short description of test [11]: qHTS assay to identify small molecule agonists of the RXR signaling pathway - cell viability counter screen (AID 1159529). Further: nearly all actives have a fitted effect of over 50% in size. Further: potency means the concentration at half of the fitted maximal effect. In a few lines: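 Counter screen: CellTiter-Glo luminescence. Cells: RXR-alpha-UAS-bla HEK 293T. Medium: 2% charcoal-stripped FBS. Treatment: 16 h, 37 C. Reagent incubation: 30 min, RT.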
Test [12] in a line: qHTS assay to identify small molecule antagonists of the retinoid acid receptor (RAR) signaling pathway - cell viability counter screen (AID 1159551). Further: nearly all actives have a fitted effect of over 35% in size. Further: potency means the concentration at half of the fitted maximal effect. The method in brief: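 Cytotoxicity counter screen in C3RL4 cells: 6 h compound exposure with 1 uM retinol (final), viability from cellular ATP by luminescence.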
Test [13] is described as follows: qHTS assay to identify small molecule antagonists of the retinoic acid receptor (RAR) signaling pathway (AID 1159552; further: nearly all actives have a fitted effect of over 50% in size; further: potency means the concentration at half of the fitted maximal effect). The method in brief:
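Antagonism of retinol-induced RARE reporter activity was measured in C3RL4 cells. Exposure to compounds and 1 uM final retinol lasted 6 hr at 37 C, with luminescence as endpoint.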

The nature of test [14]: qHTS assay to identify small molecule agonists of the retinoic acid receptor (RAR) signaling pathway (AID 1159553). Further: potency means the concentration at half of the fitted maximal effect. The method in brief: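 Agonist activity was scored in C3RL4 cells bearing a retinoic acid response element luciferase construct. Cells were treated with compounds for 6 hr at 37 C, and luciferase signal was measured as luminescence.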

Sequence of Retinoic acid receptor RXR-alpha (Homo sapiens) (P19793 whole entry, looked up): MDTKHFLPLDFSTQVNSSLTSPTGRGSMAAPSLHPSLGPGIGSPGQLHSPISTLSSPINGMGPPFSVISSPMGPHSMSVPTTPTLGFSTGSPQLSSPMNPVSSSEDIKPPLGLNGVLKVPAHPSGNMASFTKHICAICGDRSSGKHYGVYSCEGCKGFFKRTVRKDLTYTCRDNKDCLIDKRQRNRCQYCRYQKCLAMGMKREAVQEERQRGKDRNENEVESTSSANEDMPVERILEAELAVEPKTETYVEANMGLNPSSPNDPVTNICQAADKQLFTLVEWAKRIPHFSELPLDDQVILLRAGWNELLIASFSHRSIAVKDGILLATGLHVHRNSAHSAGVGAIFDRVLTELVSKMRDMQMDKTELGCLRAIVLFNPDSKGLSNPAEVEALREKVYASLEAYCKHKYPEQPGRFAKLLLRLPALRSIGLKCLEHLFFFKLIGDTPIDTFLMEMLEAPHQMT

With `COC(=O)c1cc(Cl)ccc1NS(=O)(=O)C(F)(F)F`, the Potency result in [1], in [2], in [7], in test [10], in [11] and in [12] was “inactive” throughout. The Potency result in test [13] was “inactive”. Further, the outcome in test [3], in test [4], in [5], in test [6], in [8] and in test [9] was inactive.
As for `NC(=O)N(O)[C@@H]1C=C[C@H](Oc2cccc(Oc3ccc(F)cc3)c2)C1`, the Potency result in test [1], in test [7], in test [11], in test [12] and in [13] was “inactive” in each case. For the same compound, the outcome in [3], in test [4], in [5], in test [6] and in test [8] was inactive. Further, in test [14], the Potency was 61.1 µM (active).
For `CC(COc1ccc(C(C)(C)C)cc1)OS(=O)OCCCl` (centres undefined), the Potency result in test [1], in [11] and in test [14] was “inactive” in each case. The result in test [3], in test [4], in [5], in [6], in [8] and in test [9] was inactive. Further, the Potency in [7] was 24.5 µM (active); in [13], 3.88 µM (active).
Consider `O=C(Nc1ccc([N+](=O)[O-])cc1)Nc1ccc([N+](=O)[O-])cc1`, for which the Potency entry in test [2], in test [12], in test [13] and in test [14] was “inactive” in each case. Also, the result in test [3], in test [4], in test [5], in test [6], in [8] and in [9] was inactive. For the same compound, the Potency was 2.37 µM (active) in test [7] and 0.952 µM (active) in [11].
With `O=C(Nc1ccccc1)Nc1ccccc1`, the Potency entry in test [1], in [2], in test [7], in test [12] and in [13] was “inactive” each time. Moreover, the compound was called inactive in test [3], in test [4], in [5], in [6], in test [8] and in [9].
For `NC(=O)Nc1ccc(Cl)c(Cl)c1`, the Potency entry in test [1], in test [12], in test [13] and in test [14] was “inactive” in each case. For the same compound, the outcome in test [3], in test [4], in test [5], in test [6] and in [9] was inactive.
For the compound `Cc1nccn1-c1ccc(Sc2cccc(C3(C(N)=O)CCOCC3)c2)cc1`, the Potency entry in test [2], in test [11] and in test [12] was “inactive” in each case. The outcome in test [3], in [4], in test [5], in test [6], in [8] and in test [9] was inactive. In addition, the Potency is 5.45 µM (active) in test [7] and 9.69 µM (active) in [13].
As to `Cc1cc2nc3ccc(=[N+](C)C)cc-3sc2cc1N`, the compound was classed as inactive in test [3], in test [4], in test [5] and in [6]. Moreover, the Potency result in test [7] and in [13] was “inactive” throughout. In addition, the Potency in [12] was 26.6 µM (active).
On to `CCCCC/C(=C\c1ccccc1)CO`, for which the call in test [3], in test [4], in test [5] and in [6] was inactive. The Potency result in [7], in [12], in test [13] and in test [14] was “inactive” each time.
As to `CC(C)CCCC(=O)O`, the Potency result in test [1], in [2], in [7], in test [11], in test [12] and in [13] was “inactive” throughout. In test [14], the Potency entry was “inactive”. The call in test [3], in test [4], in test [5], in [6], in test [8] and in test [9] was inactive.
Consider `CCc1nn(CCCN2CCN(c3cccc(Cl)c3)CC2)c(=O)n1CCOc1ccccc1`, for which, in test [1], the Potency entry is “inactive”. Moreover, the call in [3], in test [4], in [5], in test [6], in test [8] and in test [9] was inactive. Also, the Potency in [7] was 18.8 µM (active).
